Results: PubChem BioAssay AID1159580 (chemical genetic matrix, 2015)
Screen size: about 5,500 compounds; about 2,000 (36%) were called active. Inconclusive results (about 18%) are left out. Rule as the data show it: active = normalized growth mostly below about 0.91 (no sharp cut-off); inconclusive = no clear call, values can overlap the other calls; inactive = mostly above about 0.92. This is one part of the list.

Assay: chemical genetic growth profiling, strain panel (AID 1159580);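 also: tested at 20 µM; growth read once vehicle control cultures reached saturation at 30 °C; 1 = growth at the plate median or of vehicle wells; lower values mean less growth of the strain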
Details: growth OD

Measured: normalized growth

Nc1ccc(S(=O)(=O)Nc2ccccn2)cc1
inactive: S. cerevisiae deletion strains, locus YKL009W, strain mrt4, active compounds read low 0.993 | S. cerevisiae deletion strains, locus YKL068W, active compounds read low 0.991 | S. cerevisiae deletion strains, locus YKL085W, strain MDH1 (second series), active compounds read low 0.982 | S. cerevisiae deletion strains, locus YKL085W, strain MDH1, active compounds read low 0.982 | S. cerevisiae deletion strains, locus YKL160W, strain elf1, active compounds read low 1.02 | S. cerevisiae deletion strains, locus YKL190W, strain CNB1, active compounds read low 1.01 | S. cerevisiae deletion strains, locus YKR001C, strain vps1, active compounds read low 0.995 | S. cerevisiae deletion strains, locus YKR026C, strain gcn3, active compounds read low 1.02 | S. cerevisiae deletion strains, locus YKR091W, strain srl3, active compounds read low 1.01 | S. cerevisiae deletion strains, locus YLL001W, strain dnm1, active compounds read low 1.03 | S. cerevisiae deletion strains, locus YLL026W, active compounds read low 1.02 | S. cerevisiae deletion strains, locus YLL041C, strain sdh2, active compounds read low 1.01 | S. cerevisiae deletion strains, locus YLR027C, strain aat2, active compounds read low 1.01 | S. cerevisiae deletion strains, locus YLR039C, strain RIC1, active compounds read low 1.03 | S. cerevisiae deletion strains, locus YLR058C, strain SHM2, active compounds read low 1.01 | S. cerevisiae deletion strains, locus YLR102C, strain apc9, active compounds read low 0.993 | S. cerevisiae deletion strains, locus YLR113W, strain HOG1, active compounds read low 0.976 | S. cerevisiae deletion strains, locus YLR221C, strain rsa3, active compounds read low 0.993 | S. cerevisiae deletion strains, locus YLR258W, strain gsy2, active compounds read low 1 | S. cerevisiae deletion strains, locus YLR262C, strain YPT6 (second series), active compounds read low 1.03 | S. cerevisiae deletion strains, locus YLR262C, strain YPT6, active compounds read low 1.04 | S. cerevisiae deletion strains, locus YLR268W, strain sec22, active compounds read low 0.944 | S. cerevisiae deletion strains, locus YLR320W, strain mms22, active compounds read low 0.985 | S. cerevisiae deletion strains, locus YLR330W, strain CHS5, active compounds read low 1 | S. cerevisiae deletion strains, locus YLR342W, strain FKS1 (second series), active compounds read low 0.985 | S. cerevisiae deletion strains, locus YLR342W, strain FKS1, active compounds read low 1.01 | S. cerevisiae deletion strains, locus YLR357W, strain rsc2, active compounds read low 0.996 | S. cerevisiae deletion strains, locus YLR370C, strain arc18, active compounds read low 1.01 | S. cerevisiae deletion strains, locus YLR371W, strain rom2, active compounds read low 0.99 | S. cerevisiae deletion strains, locus YLR384C, strain iki3, active compounds read low 1.01 | S. cerevisiae deletion strains, locus YLR418C, strain cdc73, active compounds read low 0.985 | S. cerevisiae deletion strains, locus YML016C, strain PPZ1, active compounds read low 1.01 | S. cerevisiae deletion strains, locus YML032C, strain rad52, active compounds read low 0.97 | S. cerevisiae deletion strains, locus YML120C, strain ndi1, active compounds read low 1.01 | S. cerevisiae deletion strains, locus YML124C, strain tub3, active compounds read low 1 | S. cerevisiae deletion strains, locus YMR058W, strain fet3, active compounds read low 1.03 | S. cerevisiae deletion strains, locus YMR078C, strain ctf18, active compounds read low 0.989 | S. cerevisiae deletion strains, locus YMR125W, strain sto1, active compounds read low 1.01 | S. cerevisiae deletion strains, locus YMR129W, active compounds read low 1.01 | S. cerevisiae deletion strains, locus YMR205C, strain PFK2, active compounds read low 1.01 | S. cerevisiae deletion strains, locus YMR223W, strain ubp8, active compounds read low 1.01 | S. cerevisiae deletion strains, locus YMR231W, strain pep5, active compounds read low 1.01 | S. cerevisiae deletion strains, locus YMR263W, strain SAP30, active compounds read low 1.01 | S. cerevisiae deletion strains, locus YMR307W, strain GAS1, active compounds read low 1.02 | S. cerevisiae deletion strains, locus YNL067W, strain RPL9B, active compounds read low 1.01 | S. cerevisiae deletion strains, locus YNL071W, strain lat1, active compounds read low 0.998 | S. cerevisiae deletion strains, locus YNL128W, strain TEP1, active compounds read low 1.01 | S. cerevisiae deletion strains, locus YNL153C, strain GIM3, active compounds read low 1.01 | S. cerevisiae deletion strains, locus YNL183C, strain NPR1, active compounds read low 0.945 | S. cerevisiae deletion strains, locus YNL209W, strain ssb2, active compounds read low 1.01 | S. cerevisiae deletion strains, locus YNL233W, strain BNI4, active compounds read low 1 | S. cerevisiae deletion strains, locus YNL248C, strain rpa49, active compounds read low 0.985 | S. cerevisiae deletion strains, locus YNL250W, strain rad50, active compounds read low 0.988 | S. cerevisiae deletion strains, locus YNL271C, strain bni1, active compounds read low 0.998 | S. cerevisiae deletion strains, locus YNL298W, strain CLA4, active compounds read low 0.988 | S. cerevisiae deletion strains, locus YNL307C, strain MCK1, active compounds read low 0.997 | S. cerevisiae deletion strains, locus YNL322C, strain KRE1 (second series), active compounds read low 1.01 | S. cerevisiae deletion strains, locus YNL322C, strain KRE1, active compounds read low 1 | S. cerevisiae deletion strains, locus YNR049C, strain mso1, active compounds read low 1.02 | S. cerevisiae deletion strains, locus YNR052C, strain pop2, active compounds read low 0.991 | S. cerevisiae deletion strains, locus YOL006C, strain TOP1, active compounds read low 1.05 | S. cerevisiae deletion strains, locus YOL012C, strain htz1 0.921 | S. cerevisiae deletion strains, locus YOL147C, strain pex11, active compounds read low 1 | S. cerevisiae deletion strains, locus YOR001W, strain rrp6, active compounds read low 1.02 | S. cerevisiae deletion strains, locus YOR061W, strain CKA2, active compounds read low 1.01 | S. cerevisiae deletion strains, locus YOR069W, strain VPS5, active compounds read low 1.01 | S. cerevisiae deletion strains, locus YOR070C, strain gyp1, active compounds read low 1 | S. cerevisiae deletion strains, locus YOR080W, strain dia2, active compounds read low 1.02 | S. cerevisiae deletion strains, locus YOR083W, strain WHI5, active compounds read low 0.991 | S. cerevisiae deletion strains, locus YOR106W, strain vam3, active compounds read low 1.04 | S. cerevisiae deletion strains, locus YOR136W, strain idh2, active compounds read low 0.992 | S. cerevisiae deletion strains, locus YOR144C, strain elg1, active compounds read low 0.989 | S. cerevisiae deletion strains, locus YOR184W, strain ser1, active compounds read low 0.993 | S. cerevisiae deletion strains, locus YOR231W, strain MKK1, active compounds read low 0.986 | S. cerevisiae deletion strains, locus YOR265W, strain rbl2, active compounds read low 1.01 | S. cerevisiae deletion strains, locus YOR270C, strain vph1, active compounds read low 1.01 | S. cerevisiae deletion strains, locus YOR290C, strain snf2, active compounds read low 0.997 | S. cerevisiae deletion strains, locus YOR316C, strain cot1, active compounds read low 0.994 | S. cerevisiae deletion strains, locus YPL051W, strain arl3, active compounds read low 1.01 | S. cerevisiae deletion strains, locus YPL078C, strain atp4, active compounds read low 1.02 | S. cerevisiae deletion strains, locus YPL106C, strain sse1, active compounds read low 0.975 | S. cerevisiae deletion strains, locus YPL240C, strain hsp82, active compounds read low 1.02 | S. cerevisiae deletion strains, locus YPL256C, strain CLN2, active compounds read low 0.968 | S. cerevisiae deletion strains, locus YPR119W, strain clb2, active compounds read low 0.975 | S. cerevisiae deletion strains, locus YPR141C, strain kar3, active compounds read low 0.99 | S. cerevisiae deletion strains, locus YPR163C, strain tif3, active compounds read low 0.993 | S. cerevisiae deletion strains, locus YPR167C, strain met16, active compounds read low 0.986 | S. cerevisiae deletion strains, strain wtn01, active compounds read low 0.998 | S. cerevisiae strains, strain wild type, active compounds read low 1.01
